# The full list was thinned out, with hits kept by preference.
# TbPYK inhibitor: qHTS of Trypanosoma Brucei Inhibitors | Potency, µM (titrated, usually from 76.8 µM), for inactives: at the highest dose activity, negative = inhibition, hits mostly inhibitors | AID 624173, 2012 | pyruvate kinase (Trypanosoma brucei), Q57TT1 | 410,000 tested, 0.12% active | TbPYK enzyme, Kinase-Glo Plus ATP luminescence, 45 min; also: potency is read from the fitted curve at half-maximal effect; % is scaled to controls: 0 for no effect and ±100 for the full control effect; nearly all actives have a fitted effect of over 50% in size
#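 Luminescent Kinase-Glo Plus end-point after 45 min room-temperature reaction of T. brucei pyruvate kinase started with 130 uM ADP (final). Buffer TEA 50 mM pH 7.2 with KCl, MgCl2, BSA, Tween-20; titration-based qHTS with fitted concentration-effect curves.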
# Shiga toxin inh: A qHTS for Small Molecule Inhibitors of Shiga Toxin | Vero cells, Shiga toxin protein synthesis inhibition reporter | inhibition, % at 38.7 µM | 290,000 tested, 9.2% active; in the data active = inhibition mostly above about 28%, no sharp cut-off; inactive = mostly below about 43%; also: 0% is about no effect
# FBPA Giardia inh: qHTS Assay for Inhibitors of Fructose-1,6-bisphosphate Aldolase from Giardia Lamblia | A8B2U2 | purified Giardia FBPA | Potency, µM (series often up to 59.6 µM), without a hit: at the top dose activity, negative = inhibition, most hits filed as inhibitors | 290,000 tested, 0.71% active | AID 2451, 2010; also: potency is read from the fitted curve at half-maximal effect; % is scaled to controls: 0 for no effect and ±100 for the full control effect; nearly all actives have a fitted effect of over 55% in size
# Target sequence (A8B2U2 whole entry, looked up): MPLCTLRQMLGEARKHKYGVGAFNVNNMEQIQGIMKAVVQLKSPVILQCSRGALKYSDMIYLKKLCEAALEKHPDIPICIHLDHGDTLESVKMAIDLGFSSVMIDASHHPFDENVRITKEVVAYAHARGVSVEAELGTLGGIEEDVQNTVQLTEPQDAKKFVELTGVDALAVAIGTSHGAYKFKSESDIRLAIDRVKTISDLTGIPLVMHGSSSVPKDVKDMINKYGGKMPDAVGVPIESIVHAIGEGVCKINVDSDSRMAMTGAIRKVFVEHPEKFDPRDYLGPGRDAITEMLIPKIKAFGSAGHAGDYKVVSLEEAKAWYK
#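 Giardia FBPA (40 nM reagent) was preincubated 10 min at RT with compound (up to 57.5 uM final), then substrate plus GAPDH/TPI/NAD/arsenate coupling system with diaphorase/resazurin was added; resorufin fluorescence (525/598 nm) was read after 20 min.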
# LmPK inh: qHTS Assay for Inhibitors of Leishmania Mexicana Pyruvate Kinase (LmPK) | Q27686 | purified LmPK, Kinase-Glo ATP luminescence, 1 h | Potency, µM (titrated, usually from 57.5 µM), for inactives: top-dose activity change, negative = inhibition, actives largely listed as inhibitors | 290,000 tested, 0.37% active | AID 1721, 2009; also: potency is read from the fitted curve at half-maximal effect; % is scaled to controls: 0 for no effect and ±100 for the full control effect
#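 Pyruvate kinase activity monitored as ATP production (luciferase luminescence). Conditions: 0.1 nM enzyme, 0.5 mM PEP, 0.1 mM ADP, 1 h, RT; normalized against uninhibited and no-enzyme wells.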
# RE007 growth inh: qHTS Assay for Inhibitors of the HIV-1 protein Vpr | 360,000 tested, 0.21% active | AID 651644, 2012 | S. pombe RE007 Vpr strain, BacTiter-Glo ATP luminescence, 24 h | Potency, µM (doses to about 92.2 µM), inactives show at the top dose activity change, negative = less growth, most hits filed as inhibitors; active = well fitted falling curve with a large enough effect; also: potency is read from the fitted curve at half-maximal effect; % is scaled to controls: 0 for no effect and ±100 for the full control effect; nearly all actives have a fitted effect of over 50% in size
#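 Fission yeast RE007 carrying one integrated HIV-1 vpr copy, seeded at OD 0.01 in PMG+AL medium with 23 nL pinned compound. Grown 24 h at 30 degrees; viability read by BacTiter-Glo luminescence after 5 min.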
# CHX counter: Cycloheximide Counterscreen for Small Molecule Inhibitors of Shiga Toxin; cell reporter, cycloheximide protein synthesis inhibition counterscreen; max response, %; 300,000 tested, 12% active; AID 2314, 2010; in the data active = max response mostly above about 13%, no sharp cut-off; inactive = mostly below about 14%; also: read at 38.3 µM for the half of the compounds with a filed dose; 0% is about no effect
# * marks the source's active call; other numbers are inactive results; ? = inconclusive; . = no result given; + = active, no number; [ ] = another dose, or the depositor's remark. Unless noted, calls follow the shape of the dose curve; as a rule, active = well fitted curve in the direction sought with a large enough effect; inconclusive = small, poorly fitted or top-dose-only effect, or another doubt; inactive = no such curve, though single readings can be large; an effect the other way counts as inactive or inconclusive.
SMILES,TbPYK inhibitor,Shiga toxin inh,FBPA Giardia inh,LmPK inh,RE007 growth inh,CHX counter
CN1CCN(c2ccc(NC(=O)c3cc4ccccc4o3)cc2)CC1,-0.1%,57.4,-0.5%,-0.2%,-2.1%,33.4*
O=C(Nc1ccccc1Cl)c1ccc(F)c(S(=O)(=O)NCc2ccc(Cl)c(Cl)c2)c1,-7.1%,.,.,.,.,.
O=C(O)C1CCCN(C(=O)/C=C/c2ccccc2)CC1 (stereo not drawn),-0.8%,.,.,.,7.7%,.
COc1ccc(Oc2c(Cl)cnn(-c3ccc(F)cc3)c2=O)cc1,0.3%,-11.3,9.0%,1.3%,-20.9%,7.1
COc1ccc2nc(NC(=O)Nc3ccccc3)sc2c1,-2.9%,92.0*,-2.9%,4.0%,2.9%,56.1*
CC(=O)c1ccc(NC(=O)COC(=O)/C=C/c2cccs2)cc1,-10.6%,.,.,.,-7.7%,.
CCc1cc(=O)oc2c3c(cc(OCC(=O)NCc4ccco4)c12)OC(C)(C)CC3,5.3%,34.4*,-4.3%,-5.0%,-10.2%,33.2*
CCCCOC(=O)Nc1nnc(-c2ccccc2OC)s1,-2.1%,-8.7,-2.2%,6.4%,-11.2%,-1.1
Cc1cc(Cl)ccc1OCc1nc(-c2ccc(O)cc2)n[nH]1,2.3%,29.2,7.7%,1.2%,33.9%,24.5
Cc1ccc(-c2nnc(Nc3ccc(C(=O)N(C)C)cc3)c3ccccc23)cc1S(=O)(=O)N(C)C,-2.2%,.,.,.,.,.
O=c1[nH]c2ccccc2nc1Cc1ccccc1,4.4%,30.4,-15.0%,3.9%,-10.9%,5.9
CNc1ncc(C(=O)c2ccc(F)cc2)s1,-0.7%,67.4*,4.0%,-6.6%,-3.2%,42.7*
Cc1cccc2cc(-c3nc4ccc(C(=O)O)cc4[nH]3)c(=O)oc12,-9.6%,37.1*,?,-5.3%,-12.2%,24.6*
ClC(Cl)c1nnc(-c2ccccc2)c(-c2c[nH]c3ccccc23)n1,-8.5%,+,-6.3%,-1.7%,.,12.5
COC(=O)c1c(-c2ccc(F)cc2)csc1NC(=O)C1CCCO1 (stereo not drawn),-2.4%,68.1,-1.2%,6.2%,13.4%,26.3*
N#Cc1ccc(-c2nc3ccc(Br)cn3c2Cc2ccccc2)cc1,2.8%,.,.,.,-8.5%,.
COC(=O)C1CCN(C(=O)/C=C/c2ccc(OC)cc2)CC1,4.1%,93.1,-1.5%,-0.6%,3.1%,49.2*
CCc1ccc(C(=O)COC(=O)c2cccnc2Cl)cc1,-10.7%,94.8*,3.3%,-25.4%,-5.8%,39.2*
O=C(N/N=C/c1ccc2cccnc2c1)c1nc2ccccc2c(=O)[nH]1,1.9%,34.9*,-17.1%,-1.4%,-15.4%,29.6*
O=[N+]([O-])c1ccccc1-c1nc(-c2ccc(Br)o2)no1,-10.7%,88.4*,0.4%,1.7%,-28.2%,30.3*
O=C(Cn1cnc([N+](=O)[O-])n1)c1ccccc1,-2.8%,21.9,4.7%,-3.2%,-7.4%,-3.0
C[C@@]12CCC(=O)C[C@@H]1CC(=O)[C@H]1[C@H]3CCC[C@]3(C)C(=O)C[C@@H]12 (tested in a mixture with another compound),.,.,-2.7%[21.7 µM],.,.,.
COc1cccc(/C=N/Nc2nc3ccccc3[nH]2)c1OC,-1.4%,114.3*,0.2%,-1.9%,-25.4%,52.0*
COc1ccc2cc(-c3[nH]ncc3CN3CCCC3c3nonc3C)ccc2c1 (stereo not drawn),0.3%,50.9*,-20.6%,-5.9%,-7.9%,34.6*

# Screening data: PubChem BioAssay, National Center for Advancing Translational Sciences (NCATS)
